Unmarked numbers belong to inactive results. Inconclusive results are not listed. Where a call stands in place of a potency, no number is given. Calls of active or inactive are those of the source. Unless noted, calls come from the whole dose curve; as a rule, active = well fitted curve in the direction sought with a large enough effect in the repeat runs; inconclusive = weak or mixed curves; inactive = no such curve, though single readings can be large; an effect the other way counts as inactive or inconclusive.
What was measured:
[1] = qHTS RealTime-Glo MT Cell Viability Assay in HEK293 cells - 24 hour (AID 1224886); note: top concentration of the series differs between compounds; nearly all actives have a fitted effect of over 50% in size
Procedure, shortened: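 Assay medium contained NanoLuc luciferase plus cell-permeant prosubstrate, added with HEK293 cells at 600 cells/well. After 5 h at 37 C/5% CO2 compounds were added; plates stayed at 37 C for 40 h with serial luminescence reads.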

[2] = qHTS RealTime-Glo MT Cell Viability Assay in HEK293 cells - 8 hour (AID 1224887); note: top concentration of the series differs between compounds; nearly all actives have a fitted effect of over 50% in size
Procedure, shortened: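 Viable HEK293 cells reduce a cell-permeant prosubstrate; the product diffuses out and is consumed by NanoLuc in the medium to give light. Compounds went in after a 5 h incubation and plates were read over the treatment course.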

[3] = A CellTox Green Cytotoxicity Assay to monitor cytotoxicity in HEK293 cells - 16 hour (AID 1224888); note: nearly all actives have a fitted effect of over 35% in size
Procedure, shortened: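 Fluorescence intensity, read at 0, 8, 16, 24, 32 and 40 h of compound treatment, reflected dye binding to DNA of dead HEK293 cells; compounds (23 nL, DMSO) were added 5 h after plating cells with reagent.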

[4] = qHTS RealTime-Glo MT Cell Viability Assay in HepG2 cells - 0 hour (AID 1224889); note: nearly all actives have a fitted effect of over 50% in size
Procedure, shortened: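 qHTS, HepG2, 600 cells/well, RealTime-Glo (NanoLuc + prosubstrate) added with cells; 5 h preincubation; DMSO compound addition; 37 C; luminescence at 0/8/16/24/32/40 h.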

[5] = A CellTox Green Cytotoxicity Assay to monitor cytotoxicity in HepG2 cells - 8 hour (AID 1224890); note: nearly all actives have a fitted effect of over 45% in size
Procedure, shortened: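 Using 1536-well format, dye-containing HepG2 suspension was seeded, allowed 5 h at 37 C/5% CO2, dosed by pintool with compounds, positive and negative controls, and imaged for fluorescence across 40 h.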

[6] = qHTS assay to identify small molecule antagonists of the estrogen receptor alpha (ER-alpha) signaling pathway using the BG1 cell line in the presence of 0.1 nM 17-beta-estradiol - cell viability counter screen (AID 1259241); note: nearly all actives have a fitted effect of over 40% in size
Procedure, shortened: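 Estradiol-stimulated (0.1 nM) VM7Luc4E2 cells exposed to compounds 22 hr; viability measured by fluorescence of cleaved CellTiter-Fluor substrate after 30 min.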

[7] = qHTS assay to identify small molecule antagonists of the androgen receptor (AR) signaling pathway using the MDA cell line in the presence of 0.5 nM R1881 - cell viability counter screen (AID 1259242); note: nearly all actives have a fitted effect of over 45% in size
Procedure, shortened: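 Viability of MDA-kb2 cells was multiplexed with the luciferase AR readout; after 16 hr with compounds and R1881 at 0.5 nM final, CellTiter-Fluor fluorescence was recorded.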

[8] = target: Estrogen receptor (Homo sapiens) (UniProt P03372); test: qHTS assay to identify small molecule antagonists of the estrogen receptor alpha (ER-alpha) signaling pathway using the BG1 cell line in the presence of 0.1 nM 17-beta-estradiol (AID 1259244); note: nearly all actives have a fitted effect of over 50% in size
Chain of Estrogen receptor (Homo sapiens) (P03372 whole entry, looked up): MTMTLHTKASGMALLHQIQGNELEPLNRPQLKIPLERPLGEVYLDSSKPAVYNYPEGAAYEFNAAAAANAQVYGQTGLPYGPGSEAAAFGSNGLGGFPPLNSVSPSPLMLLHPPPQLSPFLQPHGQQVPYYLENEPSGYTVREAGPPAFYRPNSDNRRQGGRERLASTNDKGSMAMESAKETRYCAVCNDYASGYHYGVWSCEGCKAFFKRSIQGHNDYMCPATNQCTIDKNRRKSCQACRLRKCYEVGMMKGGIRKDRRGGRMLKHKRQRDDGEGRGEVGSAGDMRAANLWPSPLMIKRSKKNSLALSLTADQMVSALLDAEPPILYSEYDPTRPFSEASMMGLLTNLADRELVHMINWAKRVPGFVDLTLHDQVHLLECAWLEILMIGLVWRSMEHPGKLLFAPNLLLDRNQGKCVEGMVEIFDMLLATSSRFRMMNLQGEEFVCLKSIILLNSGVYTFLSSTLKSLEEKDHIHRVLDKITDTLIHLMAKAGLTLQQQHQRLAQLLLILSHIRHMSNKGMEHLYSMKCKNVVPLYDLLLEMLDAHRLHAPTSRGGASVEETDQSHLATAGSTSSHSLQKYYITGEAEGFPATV
Procedure, shortened: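 Estradiol at 0.1 nM (final) stimulates the endogenous ER-alpha of VM7Luc4E2 cells carrying an ERE-driven luciferase; compounds are co-incubated 22 h at 37C and luciferase output quantified by luminescence.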

[9] = qHTS assay to identify small molecule HDAC inhibitors (AID 1259364);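 note: wild-type HCT-116 cells with endogenous class I/II HDAC activity; top concentration of the series differs between compounds; nearly all actives have a fitted effect of over 45% in size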
Procedure, shortened: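 Read-out: luminescence of HDAC-Glo I/II reagent, 30 min RT, reflecting class I/II deacetylase activity in whole HCT-116 cells pre-exposed 2 h to DMSO-dissolved compounds.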

[10] = qHTS assay to identify small molecule HDAC inhibitors - cell viability counter screen (AID 1259365)
Procedure, shortened: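 After overnight seeding at 1,500 cells per well, wild-type HCT-116 cultures took up compounds in DMSO for 2hr at 37 C. Viable cell content came from luminescence with CellTiter-Glo.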

[11] = qHTS assay to identify small molecule agonists of the sonic hedgehog signaling (Shh) pathway - cell viability counter screen (AID 1259366); note: nearly all actives have a fitted effect of over 50% in size
Procedure, shortened: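 Same-well cytotoxicity read. Gli1-Luc reporter 3T3 cells; compounds 24hr, 37C/5% CO2; CellTiter-Fluor fluorescence.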

[12] = qHTS assay to identify small molecule antagonists of the sonic hedgehog signaling (Shh) pathway - cell viability counter screen (AID 1259367); note: nearly all actives have a fitted effect of over 55% in size
Procedure, shortened: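 Using CellTiter-Fluor, viability of Gli1-Luc reporter 3T3 cells is read by fluorescence in the wells used for the Shh luciferase assay. Treatment lasts 23 hr with conditioned medium, then reagent 1 hr at 37C.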

[13] = qHTS assay to identify small molecule agonists of the sonic hedgehog signaling (Shh) pathway (AID 1259368; calls by dose curve;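 note: NIH/3T3-derived 3T3Gli1-Luc cells carrying a stable Gli1-driven firefly luciferase reporter; series mostly up to about 92 µM; nearly all actives have a fitted effect of over 15% in size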)
Procedure, shortened: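 A Gli1 transcriptional response element controlled firefly luciferase in 3T3Gli1-Luc cells. Compounds and a positive control were added 4 hr after plating, and cells were incubated a further 24 hr at 37 C before luminescence detection.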

[14] = qHTS assay to identify small molecule antagonists of the sonic hedgehog signaling (Shh) pathway (AID 1259369; calls by dose curve; note: nearly all actives have a fitted effect of over 45% in size; note: potency is the fitted concentration of half-maximal effect)
Procedure, shortened: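 For antagonist detection, the reporter line received test compounds together with conditioned medium, incubated 24hr at 37 C, 5% CO2, then luminescence was recorded following 30min room-temperature luciferase reagent incubation.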

[15] = target: Estrogen receptor beta (Homo sapiens) (UniProt Q92731); test: qHTS assay to identify small molecule agonists of the estrogen receptor beta (ER-beta) signaling pathway (AID 1259377; active = well fitted activation curve with a large enough effect in the signal ratio in the repeat runs, not every such curve was filed as active; the % refers to the signal ratio)
Chain of Estrogen receptor beta (Homo sapiens) (Q92731 whole entry, looked up): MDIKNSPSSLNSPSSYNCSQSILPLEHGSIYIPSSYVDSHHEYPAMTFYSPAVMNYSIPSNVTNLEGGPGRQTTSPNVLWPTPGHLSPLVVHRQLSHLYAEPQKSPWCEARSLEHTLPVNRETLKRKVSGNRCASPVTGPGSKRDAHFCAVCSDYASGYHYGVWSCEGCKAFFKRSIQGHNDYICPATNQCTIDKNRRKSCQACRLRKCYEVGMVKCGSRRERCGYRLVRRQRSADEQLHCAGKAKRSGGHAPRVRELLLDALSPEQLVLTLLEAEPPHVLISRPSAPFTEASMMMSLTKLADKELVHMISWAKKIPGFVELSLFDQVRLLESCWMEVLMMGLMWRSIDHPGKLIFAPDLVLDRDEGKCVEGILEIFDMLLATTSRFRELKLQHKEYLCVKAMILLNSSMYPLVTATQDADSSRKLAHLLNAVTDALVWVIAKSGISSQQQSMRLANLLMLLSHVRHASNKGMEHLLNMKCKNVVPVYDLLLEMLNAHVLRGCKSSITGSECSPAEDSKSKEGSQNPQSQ
Procedure, shortened: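 Read-out: beta-lactamase FRET fluorescence. Cell line: ER-beta-UAS-bla HEK293T in 2% charcoal-stripped FBS. Exposure: 16 hr at 37C. Substrate step: 2 h at room temperature.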

[16] = target: Estrogen receptor beta (Homo sapiens) (UniProt Q92731); test: qHTS assay to identify small molecule antagonists of the estrogen receptor beta (ER-beta) signaling pathway (AID 1259378; active = well fitted inhibition curve with a large enough effect in the signal ratio in the repeat runs, not every such curve was filed as active; the % refers to the signal ratio)
Procedure, shortened: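 Antagonist mode: compounds added to beta-lactamase reporter HEK293T ER-beta-UAS cells stimulated with E2 (1nM final), 16 hr at 37C. LiveBLAzer B/G FRET substrate, 2 hours room temperature, fluorescence read-out.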

[17] = qHTS assay to identify small molecule agonists of the estrogen receptor beta (ER-beta) signaling pathway - cell viability counter screen (AID 1259380); note: nearly all actives have a fitted effect of over 30% in size
Procedure, shortened: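 CellTiter-Glo read, 30 min RT, same wells as bla assay; cells ER-beta-UAS-bla HEK293T; 16 hr compound, 37C; medium 2% charcoal-stripped FBS.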

[18] = target: Androgen receptor (Homo sapiens) (UniProt P10275); test: qHTS assay to identify small molecule antagonists of the androgen receptor (AR) signaling pathway using the MDA cell line in the presence of 0.5 nM R1881 (AID 1259243); note: nearly all actives have a fitted effect of over 50% in size
Chain of Androgen receptor (Homo sapiens) (P10275 whole entry, looked up): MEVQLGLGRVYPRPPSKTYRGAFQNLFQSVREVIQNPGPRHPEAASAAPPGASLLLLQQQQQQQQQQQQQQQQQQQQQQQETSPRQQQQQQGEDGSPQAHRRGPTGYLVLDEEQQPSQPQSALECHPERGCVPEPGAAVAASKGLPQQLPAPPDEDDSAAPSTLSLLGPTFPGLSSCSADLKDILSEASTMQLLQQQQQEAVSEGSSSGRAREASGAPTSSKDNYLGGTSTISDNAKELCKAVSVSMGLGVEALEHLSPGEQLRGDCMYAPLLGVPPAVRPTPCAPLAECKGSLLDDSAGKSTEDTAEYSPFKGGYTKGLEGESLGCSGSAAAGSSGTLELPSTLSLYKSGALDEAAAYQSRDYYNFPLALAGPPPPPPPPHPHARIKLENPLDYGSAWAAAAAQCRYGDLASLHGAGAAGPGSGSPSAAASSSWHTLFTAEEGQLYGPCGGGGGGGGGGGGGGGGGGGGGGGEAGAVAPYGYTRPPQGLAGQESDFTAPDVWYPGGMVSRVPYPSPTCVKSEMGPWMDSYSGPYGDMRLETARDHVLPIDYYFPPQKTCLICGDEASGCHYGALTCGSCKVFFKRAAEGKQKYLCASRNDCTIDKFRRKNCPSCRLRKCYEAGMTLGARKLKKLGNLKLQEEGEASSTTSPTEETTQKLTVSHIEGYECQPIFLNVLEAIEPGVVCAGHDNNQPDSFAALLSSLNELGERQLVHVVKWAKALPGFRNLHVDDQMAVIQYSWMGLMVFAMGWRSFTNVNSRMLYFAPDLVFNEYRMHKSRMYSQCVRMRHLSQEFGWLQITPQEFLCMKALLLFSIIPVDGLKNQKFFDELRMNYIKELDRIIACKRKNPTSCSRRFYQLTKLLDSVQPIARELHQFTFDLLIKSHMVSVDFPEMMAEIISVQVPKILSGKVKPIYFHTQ
Procedure, shortened: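 Reporter cells cultured without CO2 receive test chemicals, then 0.5 nM R1881 final; after 16 hr at 37C, ONE-Glo is added and light output recorded.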

[19] = qHTS assay to identify small molecule agonists of the androgen receptor (AR) signaling pathway in the presence of an antagonist - cell viability counter screen (AID 1259379);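 note: MDA-kb2 human breast cancer cells carrying an MMTV luciferase reporter; series mostly up to about 92 µM; nearly all actives have a fitted effect of over 25% in size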
Procedure, shortened: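 Seed MDA-kb2 at 3,000 cells/well; incubate 5 hr, 37C, 0% CO2. Add nilutamide to 3.0uM final, then pin compounds at 15 concentrations. Incubate 16 hr. Add CellTiter-Fluor at 15 hr, read fluorescence after 1 hr.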

[20] = qHTS assay to identify small molecule phospholipidosis (PLD) inducers (AID 1259344; active = well fitted curve in the direction sought with a large enough effect; an effect the other way counts as inactive or inconclusive)
Procedure, shortened: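 Fluorescent phospholipid staining (LipidTOX Red) measured by automated microscopy in fixed HepG2 cells after 24 h treatment; nuclei counterstained with Hoechst 33342; amiodarone as reference inducer.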

Structure (SMILES) | Potency [1] | Potency [2] | Potency [3] | Potency [4] | Potency [5] | Potency [6] | Potency [7] | Potency [8] | Potency [9] | outcome [10] | Potency [11] | Potency [12] | outcome [13] | Potency [14] | Potency [15] | outcome [16] | outcome [17] | outcome [18] | Potency [19] | outcome [20]
Cc1c(C(C)C)c(=O)n(-c2ccccc2)n1C | inactive | inactive | inactive | inactive | inactive | inactive | inactive | inactive | inactive | inactive | inactive | inactive | inactive | 1.06 µM (active) | inactive | inactive | inactive | – | – | –
NCCc1ccn[nH]1 | inactive | inactive | inactive | inactive | inactive | inactive | inactive | – | inactive | inactive | inactive | – | inactive | inactive | inactive | inactive | inactive | inactive | inactive | –
CCN(Cc1cccc(S(=O)(=O)O)c1)c1ccccc1 | inactive | inactive | inactive | inactive | inactive | inactive | inactive | inactive | inactive | inactive | inactive | inactive | inactive | inactive | inactive | inactive | inactive | – | – | –
O=c1[nH]c(=O)c2ccccc2o1 | inactive | inactive | inactive | inactive | inactive | inactive | inactive | – | inactive | inactive | inactive | – | inactive | inactive | inactive | – | inactive | inactive | inactive | inactive
OC(CCN1CCCCC1)(c1ccccc1)c1ccccc1 | inactive | inactive | inactive | inactive | inactive | inactive | inactive | inactive | inactive | – | inactive | inactive | inactive | inactive | – | – | inactive | inactive | inactive | inactive
CCCCCCCCCCCCCC(=O)OC | inactive | inactive | inactive | inactive | inactive | inactive | inactive | – | inactive | inactive | – | inactive | inactive | inactive | inactive | inactive | inactive | inactive | inactive | –
Nc1nc(=O)n([C@@H]2O[C@H](CO)[C@@H](O)[C@@H]2F)cc1I | inactive | inactive | inactive | inactive | inactive | inactive | inactive | inactive | inactive | inactive | inactive | – | inactive | inactive | inactive | – | inactive | – | – | –
O=[Si]=O | inactive | inactive | inactive | inactive | inactive | inactive | inactive | inactive | inactive | inactive | inactive | – | – | inactive | inactive | inactive | inactive | – | inactive | –
